Several values for one entry are separate records, joined by “and”; a condition that tells them apart may be missing. Equal values may be shown once. Inconclusive results are not listed. Values without a mark were called inactive. Calls follow the shape of the dose curve; as a rule, active = well fitted activation curve with a large enough effect; inconclusive = small, poorly fitted or top-dose-only effect; inactive = no such curve, though single readings can be large or run the other way.

The target in this assay is Cellular tumor antigen p53 (Homo sapiens) (UniProt P04637). The assay can be described thus: Primary qHTS for small molecule compounds that upregulate eGFP-tagged delta133p53alpha (in N-terminal) cells. (AID 2060322).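 Also: series mostly up to about 56 µM; 0% = DMSO vehicle and 100% = reference activator; nearly all actives have a fitted effect of over 75% in size.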 As to conditions: NCI-H358 eGFP-delta133p53alpha fluorescence, 24 h; activation: hits give high values. The method in brief: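 NCI-H358 cells pre-induced 24 h with 10 ng/ml doxycycline for eGFP-delta133p53alpha, plated dox-free and exposed 24 h at 37C to titrated compounds. Fixed, Hoechst-stained; gated GFP peak intensity by laser scanning cytometry, normalized to DMSO (0%) and 57.5 uM 5-azacytidine (100%).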
Cellular tumor antigen p53 (Homo sapiens), sequence (P04637 whole entry, looked up): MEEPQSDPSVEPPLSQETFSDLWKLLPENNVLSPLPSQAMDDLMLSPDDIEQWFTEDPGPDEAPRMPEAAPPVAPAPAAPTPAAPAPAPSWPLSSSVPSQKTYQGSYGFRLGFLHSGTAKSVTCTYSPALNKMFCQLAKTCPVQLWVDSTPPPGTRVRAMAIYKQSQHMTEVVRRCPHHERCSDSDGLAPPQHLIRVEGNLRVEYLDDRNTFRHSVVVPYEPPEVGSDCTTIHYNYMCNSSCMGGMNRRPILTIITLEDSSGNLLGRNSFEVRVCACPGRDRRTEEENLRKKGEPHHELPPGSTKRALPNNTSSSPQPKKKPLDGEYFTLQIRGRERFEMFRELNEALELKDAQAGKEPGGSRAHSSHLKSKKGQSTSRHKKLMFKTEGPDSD
In general terms: qHTS replaces the single test concentration by a dilution series.
Consider `O=C1c2ccccc2C(=O)C1c1ccc(Br)cc1`, for which the activation was -22%.

On to `COc1ccc(OC)c(C(O)CNC(=O)CN)c1` (stereo not given), for which the activation was 8.47%. To `NC(=Nc1ccccc1)Nc1ccccc1` belongs 7.53%.

Consider `NS(=O)(=O)c1ccc(C(=O)O)cc1`, for which the activation was -37.9%.

`CCCCCC(=O)O[C@]1(C(C)=O)CC[C@H]2[C@@H]3CCC4=CC(=O)CC[C@]4(C)[C@H]3CC[C@@]21C`: the activation was 23.2%. In the case of `COc1ccc(S(=O)(=O)Nc2nnc(CC(C)C)s2)cc1` it was -11.7%. To `C[C@]12C=CC(=O)C=C1CC[C@@H]1C2=CC[C@]2(C)[C@@H](C(=O)CN3CCN(c4cc(N5CCCC5)nc(N5CCCC5)n4)CC3)CC[C@@H]12` belongs -22.1%; to `CC(C)c1cc2c(c(O)c1O)[C@@]13CCCC(C)(C)[C@@H]1[C@H](OC3=O)C2=O`, 0%.

For `CC(=O)c1ccc2c(c1)N(CCCN1CCC(CCO)CC1)c1ccccc1S2`, the activation was 0%.

As to `NC(CSCC(=O)O)C(=O)O` (stereo not given), the activation is -5.08%. In the case of `Cc1ccc(-c2ccccc2C#N)cc1` it was -11.9%; in that of `COc1ccc2cc1Oc1ccc(cc1)C[C@H]1c3cc(c(OC)cc3CCN1C)Oc1c(OC)c(OC)cc3c1[C@H](C2)N(C)CC3`, -18.2%. As to `COc1ccc2nc(NC(=O)Nc3ccccc3)sc2c1`, the activation is -19.8%.

In the case of `O=C(OOC(=O)c1ccccc1)c1ccccc1`, the activation is -15.1%.

On to `COc1ccccc1N1CCN(CC(O)COc2cc(OC)c(OC)c(OC)c2)CC1` (stereo not given), for which the activation was -6.21%. Regarding `CNC[C@@H](O)[C@@H](O)[C@H](O)[C@H](O)CO`, the activation was 4.39%. As to `Cc1ccc(C(=O)c2ccc(CC(=O)O)n2C)cc1`, the activation was 14.1%. Consider `N[C@H]1C(O)O[C@H](CO)[C@@H](O)[C@@H]1O` (stereo not given in full), for which the activation was -0.837%. Consider `N[C@@H](CSSC[C@H](N)C(=O)O)C(=O)O`, for which the activation is 24.3%. To `COc1cc(C(=O)N2CCCCCCC2)cc(OC)c1OC` belongs -6.21%; to `CNS(=O)(=O)Cc1ccc2[nH]cc(CCN(C)C)c2c1`, -6.69% and -7.27%; to `CCS(=O)(=O)c1ccc(OC)c(C(=O)OC)c1`, 19.8%. In the case of `Nc1ccc(C(=O)O)cc1`, the activation is -29.9%. On to `CCOc1ccc(Cc2cc([C@@H]3O[C@H](CO)[C@@H](O)[C@H](O)[C@@H]3O)ccc2Cl)cc1`, for which the activation is -1.71%. In the case of `CCCCCCc1ccc(O)cc1O` it was 3.35%; in that of `CCN(CCCc1ccccc1)CCCc1ccccc1`, -1.67%; in that of `C=CCn1c(=O)n([C@@H]2O[C@H](CO)[C@@H](O)[C@H]2O)c2nc(N)[nH]c(=O)c21`, -0.565%. As for `C/C(=C(\CCOP(=O)(O)O)SC(=O)c1ccccc1)N(C=O)Cc1cnc(C)nc1N`, the activation was -11.7%. In the case of `O=C(O)COc1nn(Cc2ccccc2)c2ccccc12`, the activation is 28.8%.

On to `Cc1cc2c(cc1S(N)(=O)=O)S(=O)(=O)CCC2`, for which the activation is -27.6%. With `NC(=S)N/N=C/c1cccnc1`, the activation was 0.565%.

`N[C@@H](Cc1cc(I)c(Oc2ccc(O)c(I)c2)c(I)c1)C(=O)O`: the activation is -7.64%. As to `O=C1c2cccc(O)c2C(=O)c2c(O)cccc21`, the activation was -22.6%. For the compound `[O-][n+]1cccc(CO)c1`, the activation was 20.1%. In the case of `CCc1ccc(C(=O)C(C)CN2CCCCC2)cc1` (stereo not given) it was -5.86%. Turning to `OCCN1C[C@H](O)[C@@H](O)[C@H](O)[C@@H]1CO`, the activation is 24.9%.

Regarding `N#CCC(=O)NN`, the activation was 15.9%.

Consider `CCCCCCCCCCC[C@@H](C[C@@H]1OC(=O)[C@H]1CCCCCC)OC(=O)[C@H](CC(C)C)NC=O`, for which the activation was 2.82%. In the case of `CN1CCc2cccc3c2[C@H]1Cc1ccc(O)c(O)c1-3` it was 21.8%; in that of `OC[C@@H](O)[C@H](O)[C@H](O)[C@@H](O)CO`, -3.35% and 22.6%.

The values above are taken from PubChem BioAssay (NCATS).
